According to PubChem BioAssay (NCATS):
Inconclusive results are not listed. A call without a number means that no potency is given here. Activity calls are given as the source filed them. Calls follow the shape of the dose curve; as a rule, active = well fitted inhibition curve with a large enough effect; inconclusive = small, poorly fitted or top-dose-only effect; inactive = no such curve, though single readings can be large or run the other way.

What follows are molecules tested against Retinaldehyde dehydrogenase 3 (Homo sapiens) (UniProt P47895) (assay: qHTS for Inhibitors of the Aldehyde Dehydrogenase Family (ALDH1A3) Primary screen (AID 2061315)). Settings: ALDH inhibition qHTS; series mostly up to 56 µM.

| SMILES | Potency |
| --- | --- |
| OCC(O)CN1CCN(c2ccccc2)CC1 (stereo not given) | inactive |
| Fc1ccc2c(CCNCc3cccc(OCC(F)(F)C(F)F)c3)c[nH]c2c1 | inactive |
| O=S(=O)(NC1CCC(c2cc(F)ccc2F)(S(=O)(=O)c2ccc(Cl)cc2)CC1)C(F)(F)F (stereo not given) | inactive |
| CC(=O)Nc1cccc(Nc2ncnc(N3CCC(OCc4ccc(OC(F)(F)F)cc4)CC3)n2)c1C | inactive |
| CC(=O)O[C@]1(C(C)=O)CC[C@H]2[C@@H]3CCC4=CC(=O)CCC4=C3[C@@H](c3ccc(N(C)C)cc3)C[C@@]21C | inactive |
| O=C(NCCCN1CCOCC1)c1cnn2c(-c3ccccc3)cc(-c3ccccc3)nc12 | inactive |
| COc1cccc(C(=O)NCCNc2nc3cc(C)cc(C)c3cc2C#N)c1 | inactive |
| CC(C)(C)c1ccc(CNC(=S)NCc2ccc(NS(C)(=O)=O)c(F)c2)cc1 | inactive |
| CC(=O)NC1=NN(C(C)=O)C(C)(c2ccccc2)S1 (stereo not given) | inactive |
| COc1ccc(C(=O)n2c(C)c(Cc3cccc(O[C@@H](C)C(=O)O)c3)c3cc(OC(F)(F)F)ccc32)cc1 | inactive |
| O=C(NCC1CCN(Cc2cccc(Cl)c2)CC1)[C@@H]1CCCN(c2ncnc3c2nc2n3CCCC2)C1 | inactive |
| COc1cc(N2CCOCC2)ccc1NC(=O)c1csc(-c2cccnc2)n1 | inactive |
| CNS(=O)(=O)CC1CCC(N(C)c2ncnc3[nH]ccc23)CC1 (stereo not given) | inactive |
| Cc1noc(C)c1-c1cc(O)cc(C(O)c2ccccc2)c1 (stereo not given) | inactive |
| CCOC(CN1CCN(CC(C)C(=O)c2ccccc2)CC1)c1ccccc1 (stereo not given) | inactive |
| O=c1[nH]cnc2c1ncn2[C@@H]1O[C@H](CO)[C@@H](O)[C@H]1O | inactive |
| CN(C)C(=O)NC1(c2ccccc2)CCN(CCC[C@]2(c3ccc(Cl)c(Cl)c3)CCCN(C(=O)c3ccccc3)C2)CC1 | inactive |
| Cn1c2ccc(F)cc2c2c(C(=O)N3CCCC3)cn(-c3ccccc3)c(=O)c21 | inactive |
| O=C(NCc1ccccn1)Nc1nnc(-c2ccco2)o1 | inactive |
| Cc1nc2cc(-c3cc(F)cc(C#N)c3)ccc2s1 | inactive |

| SMILES | Potency |
| --- | --- |
| Cc1nc(Nc2ccc(F)cc2)nc(N2CCc3ccccc3C2C)c1C (stereo not given) | inactive |
| Cn1c(=O)cc(N2CCCC(N)C2)n(Cc2cc(F)ccc2C#N)c1=O (stereo not given) | inactive |
| c1ccc(Nc2nc3c(s2)CCCc2[nH]ncc2-3)nc1 | inactive |
| Cc1c(C(=O)Nc2ccc(N3CC(C)OC(C)C3)nc2)cccc1-c1ccc(OC(F)(F)F)cc1 (stereo not given) | inactive |
| CC[C@@H](c1ccc(F)c(F)c1)n1c(C(=O)OC)c(-c2ccno2)[nH]c1=S | inactive |
| Cc1ccc(C2(C(=O)N3CCC(n4nc(-c5ccccc5)oc4=O)CC3)CC2)cc1 | inactive |
| COC(=O)N1CCC(n2ncc3c(N4CCOCC4)nc(-c4ccc(NC(=O)NC5CC5)cc4)nc32)CC1 | inactive |
| CC(C)c1c(NC(=O)Nc2ccc(Cl)cc2)c(=O)n(-c2ccccc2)n1C | inactive |
| CCCCc1ccc(C(=O)Nc2cc(-c3ccc(Cl)cc3)nn2-c2ccc(Cl)cc2)cc1 | inactive |
| CC(C)S(=O)(=O)Nc1ccc(F)c(C(=O)c2c[nH]c3ncc(-c4cccnc4)cc23)c1F | inactive |
| COc1cccc(-c2ccc([C@@H](Oc3cc(-c4ccc(C[C@H](N)C(=O)O)cc4)nc(N)n3)C(F)(F)F)cc2)c1 | inactive |
| CC[C@H]1OC(=O)C[C@@H](O)[C@H](C)[C@@H](O[C@@H]2O[C@H](C)[C@@H](O)[C@H](N(C)C)[C@H]2O)[C@@H](CCN2C[C@H](C)C[C@H](C)C2)C[C@@H](C)C(=O)/C=C/C(C)=C/[C@@H]1CO[C@@H]1O[C@H](C)[C@@H](O)[C@@H](OC)[C@H]1OC | inactive |
| CN1CCOC(c2ccccc2)c2ccccc2C1 (stereo not given) | inactive |
| OC1CCC(Nc2nc(-c3ccccc3)nc3[nH]ccc23)CC1 (stereo not given) | inactive |
| CN(CCc1ccc(Nc2ncc(-c3cccnc3)s2)cc1)Cc1ccccc1 | inactive |
| Cc1ccc2[nH]c(=O)c(C3=NN(C(=O)CCC(=O)O)C(c4ccc(Br)cc4)C3)c(-c3ccccc3)c2c1 (stereo not given) | inactive |
| Cc1nc(C)c(-c2ccc(C3CCC(CC(=O)O)CC3)cc2)nc1C(N)=O (stereo not given) | inactive |
| CCN(CC)C(=O)C(c1ccccc1)N1CCN(c2ccc(NC(=O)c3ccccc3-c3cccnc3)cc2F)CC1 (stereo not given) | inactive |
| CN(C)c1nc(Cc2ccc(NC(=O)c3ccc(C(F)(F)F)cc3)cc2)nc(N(C)C)c1CC(=O)O | inactive |
| CC(=O)N(C)C1(c2ccccc2)CCN(CCC[C@]2(c3ccc(Cl)c(Cl)c3)CCCN(C(=O)c3ccccc3)C2)CC1 | inactive |
